Assay outcomes as filed in PubChem BioAssay.
E coli growth-1 = E. coli growth inhibition; Escherichia coli growth, OD600, 23 h; active compounds read low; OD600 absorbance (no concentration beside the values); 0.21% of 330,000 active;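 active = OD600 absorbance below the run mean of sample wells minus 3.6 SD, in any replicate, cut at about 0.56 in these data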
phage Ecoli inh = E. coli growth loss with phage present. AID 651602. growth absorbance. 0.26% of 360,000 active. inhibition, % at 11.9 µM; in the data active = inhibition above about 11%
E coli growth-2 = counter-screen for AddAB inhibitors: E. coli growth inhibition. inhibition, % at 11.9 µM. E. coli V3065 growth, OD600 absorbance, 18 h. 0.27% of 330,000 active;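 active = inhibition above the campaign's mean inhibition across all tested compounds plus 3 SD, cut at about 9.9% in these data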;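 also: uninfected addAB+ strain grown without phage in ampicillin broth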
Tat export inh = blocks Tat-dependent protein export in E. coli; 0.036% of 340,000 active; E. coli MC4100 TorA-mCherry Tat export, fluorescence; inhibition, % at 10 µM;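 active = mean replicate inhibition at least 50% and at least half of replicates individually reaching 50%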;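 also: exported cargo escapes ClpAP degradation while cytoplasmic cargo is degraded and loses fluorescence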
AddAB inh = less growth of phage-infected E. coli with AddAB; inhibition, % at 11.9 µM; 0.29% of 330,000 active; E. coli expressing H. pylori AddAB, absorbance growth; in the data active = inhibition above about 12%
RecBCD conf = growth loss of phage-infected V66 E. coli, RecBCD confirmation screen. shares compounds with phage Ecoli inh. E. coli V66 + T4 2- phage, growth OD. inhibition, % at 11.9 µM. 45% of 890 active. AID 651982;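 active = mean inhibition over triplicates exceeding the hit threshold derived in the original primary screen, cut at about 11% in these data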
Ecoli viability = counter-screen for RecBCD inhibitors: inhibitors of bacterial viability | shares compounds with phage Ecoli inh | E. coli viability, absorbance (OD) growth | inhibition, % at 11.9 µM | 29% of 890 active | AID 651983; in the data active = inhibition above about 20%;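 also: E. coli strain V66 grown with compound alone and no phage infection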
AddAB phage OD = growth loss of phage-infected AddAB E. coli, RecBCD counter-screen; shares compounds with phage Ecoli inh; E. coli expressing H. pylori AddAB + T4 phage, OD growth; gene 2 mutant T4, recBCD-deleted host; inhibition, % at 11.9 µM; 45% of 890 active; AID 651984;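 active = mean inhibition above the solvent-only control wells' mean plus 3 SD, cut at about 22% in these data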;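 also: higher means less bacterial growth from phage killing when AddAB is blocked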
Large screens that a line does not name were inactive (follow-up assays come after a bar, where shown). In the library only some 0.5% were active in any assay of this set; here they are far more common.

Cc1ccc(-c2nc3ccc([N+](=O)[O-])cc3[nH]2)cc1	none
Nc1nc(N)c2cc(Sc3cccc(C(F)(F)F)c3)ccc2n1	phage Ecoli inh 61 (no result: E coli growth-1, E coli growth-2, Tat export inh, AddAB inh) | RecBCD conf 67 | Ecoli viability 58 | AddAB phage OD 86
CC(CC(=O)Nc1cc(C)ccn1)=NNC(=O)c1ccc(C)cc1	none (no result: phage Ecoli inh, E coli growth-2, Tat export inh, AddAB inh)
O=C(COc1ccccc1)N/N=C/c1ccc([N+](=O)[O-])o1	phage Ecoli inh 12, E coli growth-2 9.8 (no result: E coli growth-1) | RecBCD conf inactive | Ecoli viability inactive | AddAB phage OD 31
O=C(c1ccco1)N1CCCN(Cc2nc(-c3ccc4c(c3)OCO4)no2)CC1	phage Ecoli inh 14.9 | RecBCD conf inactive | Ecoli viability inactive | AddAB phage OD inactive
S=C(NCCc1ccccc1)NC1CCCCCC1	none
O=C(NN=Cc1ccccn1)c1cccc(S(=O)(=O)N2CCCC2)c1	none (no result: phage Ecoli inh, E coli growth-2, Tat export inh, AddAB inh)
CCOc1ccc2c(c1)S/C(=C\c1cccs1)C(=O)N2	phage Ecoli inh 53.8 | RecBCD conf inactive | Ecoli viability inactive | AddAB phage OD inactive
O=C(NN=Cc1c(F)cccc1Cl)C(=O)N1CCCCCC1	none (no result: phage Ecoli inh, E coli growth-2, Tat export inh, AddAB inh)
O=C1SCCN1N=Cc1ccc([N+](=O)[O-])o1	E coli growth-1 0.063, phage Ecoli inh 69 (no result: E coli growth-2, AddAB inh) | RecBCD conf 62 | Ecoli viability 98 | AddAB phage OD 100
Oc1c(Cl)cc(Cl)c2cccnc12	E coli growth-1 0.071, phage Ecoli inh 43 (no result: E coli growth-2, AddAB inh) | RecBCD conf 55 | Ecoli viability 62 | AddAB phage OD 51
CC(N)=C(C#N)C(=O)CSc1nc2ccccc2c(=O)n1CCCO	none (no result: phage Ecoli inh, E coli growth-2, Tat export inh, AddAB inh)
COc1nccnc1NS(=O)(=O)c1ccc(N=Cc2c(C)[nH]n(-c3ccccc3)c2=O)cc1	none
CO[C@H]1C=CO[C@@]2(C)Oc3c(C)c(O)c4c(O)c(c(C=NN5CCN(C)CC5)c(O)c4c3C2=O)NC(=O)C(C)=CC=C[C@H](C)[C@H](O)[C@@H](C)[C@@H](O)[C@@H](C)[C@H](OC(C)=O)[C@@H]1C	phage Ecoli inh 76, E coli growth-2 42, Tat export inh 75, AddAB inh 49 (no result: E coli growth-1) | RecBCD conf 78 | Ecoli viability 90 | AddAB phage OD 93
CCS(=O)(=O)NCCc1csc(-c2cccnc2)n1	phage Ecoli inh 97 | RecBCD conf inactive | Ecoli viability inactive | AddAB phage OD inactive
O=[N+]([O-])c1cc([N+](=O)[O-])c(Oc2c(Cl)cccc2Cl)cc1NN1CCCCC1	phage Ecoli inh 13 | RecBCD conf inactive | Ecoli viability inactive | AddAB phage OD inactive
C[C@@H]1CN(c2c(F)c(F)c3c(=O)c(C(=O)O)cn(C4CC4)c3c2F)C[C@H](C)N1	E coli growth-1 0.067, phage Ecoli inh 98, Tat export inh 68 (no result: E coli growth-2, AddAB inh) | RecBCD conf 103 | Ecoli viability 105 | AddAB phage OD 104
Nc1nc(N)c2cc(Sc3ccc(Cl)cc3)ccc2n1	phage Ecoli inh 101 (no result: E coli growth-1, E coli growth-2, Tat export inh, AddAB inh) | RecBCD conf 102 | Ecoli viability 104 | AddAB phage OD 103
Cc1cc(C)cc(N=C2NC(=O)/C(=C/c3cccs3)S2)c1	none
COc1ccc(C=NNc2ccccc2C(=O)O)cc1Cn1cc([N+](=O)[O-])cn1	none (no result: phage Ecoli inh, E coli growth-2, Tat export inh, AddAB inh)
COc1cc(C=NO)nc(-c2ccccn2)c1	phage Ecoli inh 38.6 (no result: E coli growth-1, E coli growth-2, AddAB inh) | RecBCD conf 31.8 | Ecoli viability 41.1 | AddAB phage OD 33.3
O=C(/C(=N/N=C/c1ccc(O)c(O)c1O)c1ccccc1)c1ccccc1	phage Ecoli inh 11.6 (no result: E coli growth-1) | RecBCD conf inactive | Ecoli viability inactive | AddAB phage OD inactive
Cc1ccc(S(=O)(=O)Nc2cc(Cl)c(O)c3ncccc23)cc1	phage Ecoli inh 12, E coli growth-2 11 (no result: E coli growth-1) | RecBCD conf inactive | Ecoli viability inactive | AddAB phage OD inactive
Cc1ccc2c(c1)S/C(=C\c1cccc[n+]1C)N2CCO	none
CCn1c(=O)c(C(=O)NCCc2ccc(OC)c(OC)c2)c(O)c2ccccc21	phage Ecoli inh 11, E coli growth-2 9.9 | RecBCD conf inactive | Ecoli viability inactive | AddAB phage OD inactive
Cc1cc(CNC(=O)C2CC2C(NP(=O)(c2ccccc2)c2ccccc2)c2ccccc2)nn1C (stereo not drawn)	none (no result: phage Ecoli inh, E coli growth-2, Tat export inh, AddAB inh)
COc1ccccc1NC(=O)COC(=O)C=Cc1ccc2c(c1)OCO2	none (no result: phage Ecoli inh, E coli growth-2, Tat export inh, AddAB inh)
CCCCc1ccc(C(C)=NNc2cc(N3CCOCC3)nc(C)n2)cc1	none (no result: phage Ecoli inh, E coli growth-2, Tat export inh, AddAB inh)
CCc1nnc(NS(=O)(=O)c2ccc(N)cc2)s1	phage Ecoli inh 12 | RecBCD conf inactive | Ecoli viability inactive | AddAB phage OD inactive
Cc1c(Cl)c([N+](=O)[O-])nn1Cc1ccc(C(=O)Nc2ccc(Cl)cn2)o1	none
CCOc1c(Br)cc(CNc2ccc(N3CCOCC3)cc2)cc1OC	phage Ecoli inh 98 | RecBCD conf inactive | Ecoli viability inactive | AddAB phage OD inactive
CC(=O)NC(c1ccc(Cl)cc1)c1ccc2cccnc2c1O (stereo not drawn)	phage Ecoli inh 20.3 (no result: E coli growth-2, AddAB inh) | RecBCD conf 11.9 | Ecoli viability inactive | AddAB phage OD inactive
Cc1ccnc(NC(c2ccccc2)c2ccc3cccnc3c2O)c1 (stereo not drawn)	phage Ecoli inh 17.1 (no result: E coli growth-2, AddAB inh) | RecBCD conf inactive | Ecoli viability inactive | AddAB phage OD inactive
C/C(=N\Nc1ccc([N+](=O)[O-])cc1)c1ccc(C#N)cc1	none (no result: E coli growth-1)
CNC(=O)Cn1ncc2c(C)n(Cc3ccc(C)cc3)c(C)c2c1=O	none
NCC1OC(OC2C(N)CC(N)C(OC3OC(CO)C(O)C(N)C3O)C2O)C(N)CC1O (stereo not drawn)	none (no result: phage Ecoli inh, E coli growth-2, Tat export inh, AddAB inh)
CCOC(=O)c1cn(CC)c2cc(N3CCCCC3)c(F)cc2c1=O	none
Cc1cc(=O)[nH]c(N=N/C(=N/Nc2ccc(O)cc2)c2ccccc2)n1	phage Ecoli inh 21 (no result: E coli growth-1) | RecBCD conf 19 | Ecoli viability inactive | AddAB phage OD 79
CC(NC(=O)c1nc[nH]c1C(=O)NC(c1ccccc1)c1ccccc1)C(=O)OC(C)(C)C (stereo not drawn)	none (no result: phage Ecoli inh, E coli growth-2, Tat export inh, AddAB inh)
Cc1c(Cc2ccc3c(c2)OCO3)sc(NC(=O)C(C)(C)C)c1C#N	phage Ecoli inh 100.1 | RecBCD conf inactive | Ecoli viability inactive | AddAB phage OD inactive
CC1CN(N=Cc2ccc([N+](=O)[O-])o2)C(=N)O1 (stereo not drawn)	E coli growth-1 0.065, phage Ecoli inh 46 (no result: E coli growth-2, AddAB inh) | RecBCD conf 85 | Ecoli viability 102 | AddAB phage OD 103
NC(=O)C1CC2(CC(c3cccc(NC(=O)CC(c4ccccc4)c4ccccc4)c3)=NO2)CN1C(=O)C1CCC(=O)N1 (stereo not drawn)	none (no result: phage Ecoli inh, E coli growth-2, Tat export inh, AddAB inh)
Cc1cn(C2CCC(CO)O2)c(=O)[nH]c1=O (stereo not drawn)	phage Ecoli inh 24 (no result: E coli growth-2, AddAB inh) | RecBCD conf 20 | Ecoli viability inactive | AddAB phage OD 60
